In PubChem BioAssay AID1159580 (chemical genetic matrix, 2015):
Several values for one entry are separate records, joined by “and”; a condition that tells them apart may be missing. Equal values may be shown once. The whole screen tested about 5,500 compounds, of which about 2,000 (36%) were called active. Roughly 18% stayed inconclusive and do not appear here. Rule as the data show it: active = normalized growth mostly below about 0.91 (no sharp cut-off); inconclusive = no clear call, values can overlap the other calls; inactive = mostly above about 0.92. This is one part of the list.

Test: chemical genetic growth profiling, strain panel (AID 1159580);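 also: tested at 20 µM; growth read once vehicle control cultures reached saturation at 30 °C; 1 = growth at the plate median or of vehicle wells; lower values mean less growth of the strain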
Conditions: S. cerevisiae deletion strains, growth OD

Measured: normalized growth

NC(=O)NC1NC(=O)NC1=O (configuration not stated)
inactive: locus YAL013W, strain DEP1, hits give low values 0.994 | locus YAL021C, strain ccr4, hits give low values 0.995 | locus YAL026C, strain drs2, hits give low values 1 | locus YAL030W, strain snc1, hits give low values 0.999 | locus YBL061C, strain skt5, hits give low values 1 | locus YBR009C, strain hhf1, hits give low values 0.999 | locus YBR021W, strain FUR4, hits give low values 0.996 | locus YBR023C, strain chs3, hits give low values 1 | locus YBR171W, strain sec66, hits give low values 1.01 | locus YBR229C, strain ROT2, hits give low values 0.987 | locus YBR231C, strain swc5, hits give low values 0.996 | locus YBR279W, strain paf1, hits give low values 1.01 | locus YCL011C, strain gbp2, hits give low values 1.01 | locus YCL016C, strain dcc1, hits give low values 1 | locus YCL029C, strain bik1, hits give low values 0.976 | locus YCL061C, strain MRC1, hits give low values 0.995 | locus YCL069W, strain vba3, hits give low values 1.01 | locus YCR088W, strain abp1, hits give low values 0.995 | locus YDL005C, strain med2, hits give low values 1 | locus YDL035C, strain GPR1, hits give low values 1.01 | locus YDL040C, strain nat1, hits give low values 0.999 | locus YDL074C, strain BRE1, hits give low values 1.01 | locus YDL101C, strain DUN1, hits give low values 0.981 | locus YDL134C, strain PPH21, hits give low values 0.982 | locus YDL185W, strain tfp1, hits give low values 0.982 | locus YDL192W, strain arf1, hits give low values 0.988 | locus YDR001C, strain nth1, hits give low values 1.01 | locus YDR069C, strain doa4, hits give low values 1 | locus YDR101C, strain arx1, hits give low values 0.98 | locus YDR137W, strain rgp1, hits give low values 0.991 | locus YDR150W, strain NUM1, hits give low values 0.998 | locus YDR159W, strain sac3, hits give low values 0.995 | locus YDR162C, strain NBP2, hits give low values 0.992 | locus YDR195W, strain ref2 0.998 | locus YDR297W, strain sur2, hits give low values 1.01 | locus YDR318W, strain mcm21, hits give low values 0.986 | locus YDR334W, strain swr1, hits give low values 1 | locus YDR335W, strain msn5, hits give low values 1.01 | locus YDR388W, hits give low values 0.979 | locus YDR392W, strain spt3, hits give low values 0.958 | locus YDR502C, strain sam2, hits give low values 1.02 | locus YEL003W, strain gim4, hits give low values 1.01 | locus YEL037C, strain rad23, hits give low values 1.01 | locus YEL061C, strain CIN8 (second series), hits give low values 1.01 | locus YEL061C, strain CIN8, hits give low values 1 | locus YER015W, strain faa2, hits give low values 1 | locus YER016W, strain bim1, hits give low values 1.01 | locus YER110C, hits give low values 0.979 | locus YER111C, strain swi4, hits give low values 1.01 | locus YER155C, strain BEM2 (second series), hits give low values 1.01 | locus YER155C, strain BEM2, hits give low values 0.997 | locus YER167W, strain BCK2, hits give low values 1 | locus YFR010W, strain ubp6, hits give low values 1.01 | locus YGL078C, strain dbp3, hits give low values 0.989 | locus YGL086W, strain mad1, hits give low values 0.999 | locus YGL167C, strain pmr1, hits give low values 1 | locus YGL173C, strain kem1, hits give low values 1 | locus YGL227W, strain vid30, hits give low values 1 | locus YGL240W, strain doc1, hits give low values 0.996 | locus YGL248W, strain PDE1, hits give low values 0.986 | locus YGL253W, strain hxk2, hits give low values 1 | locus YGR078C, strain PAC10, hits give low values 0.987 | locus YGR135W, strain pre9, hits give low values 0.998 | locus YGR229C, strain SMI1, hits give low values 1.01 | locus YGR252W, strain gcn5, hits give low values 1.13 | locus YHR013C, strain ard1, hits give low values 1.01 | locus YHR027C, strain rpn1, hits give low values 1 | locus YHR030C, strain SLT2, hits give low values 0.994 and 1.03 | locus YHR079C, strain IRE1 (second series), hits give low values 0.972 | locus YHR079C, strain IRE1, hits give low values 1.02 | locus YHR094C, strain hxt1, hits give low values 0.983 | locus YHR129C, strain ARP1, hits give low values 0.983 | locus YHR142W, strain chs7, hits give low values 1.01 | locus YHR200W, strain rpn10, hits give low values 0.988 | locus YIL066C, strain RNR3, hits give low values 0.994 | locus YIL073C, strain SPO22, hits give low values 0.998 | locus YIL125W, strain kgd1, hits give low values 0.999 | locus YIR030C, strain dcg1, hits give low values 0.984 | locus YJL092W, strain hpr5, hits give low values 1 | locus YJL095W, strain BCK1 (second series), hits give low values 1 | locus YJL095W, strain BCK1, hits give low values 0.98 and 1.03 | locus YJL115W, strain asf1, hits give low values 0.997 | locus YJL129C, strain trk1, hits give low values 0.997 | locus YJL134W, strain LCB3, hits give low values 0.991 | locus YJL154C, strain vps35, hits give low values 1.01 | locus YJL164C, strain tpk1, hits give low values 1 | locus YJL166W, strain qcr8, hits give low values 0.993 | locus YJL168C, strain set2, hits give low values 0.98 | locus YJL187C, strain SWE1 (second series), hits give low values 0.979 | locus YJL187C, strain SWE1, hits give low values 1 | locus YJR043C, strain POL32, hits give low values 0.979 | locus YJR066W, strain TOR1, hits give low values 0.984
